Reference: article PMC5540273 (PLoS ONE, 2017)

What was measured:
Conditions in all cases: concentration: 1 μM,replicates: in singlicate; n = 1
ERK1 = test system: T1, ERK1
T1 construct: gene MAPK3

ERK2 = test system: T2, ERK2
T2 construct: gene MAPK1

ERK3 = test system: T3, ERK3
T3 construct: gene MAPK6

ERK4 = test system: T4, ERK4
T4 construct: gene MAPK4

ERK5 = test system: T5, ERK5
T5 construct: gene MAPK7

ERK8 = test system: T6, ERK8
T6 construct: gene MAPK15

ERN1 = test system: ERN1
FAK = test system: T7, FAK
T7 construct: gene PTK2

FER = test system: FER
FES = test system: FES
FGFR1 = test system: FGFR1
FGFR2 = test system: FGFR2
FGFR3 = test system: FGFR3
FGFR4 = test system: FGFR4
FGR = test system: FGR
FLT1 = test system: FLT1
FLT3-autoinhibited = test system: FLT3-autoinhibited
FLT3 = test system: FLT3
FLT4 = test system: FLT4
FRK = test system: FRK
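Further: KINOMEscan kinase panel screen.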

## Cc1cccc(-c2nc(Nc3ccncc3)c3sccc3n2)n1 [GW869641]
ERK1
  %Inh: 5%
ERK2
  %Inh: 18%
ERK3
  %Inh: 3%
ERK4
  %Inh: 26%
ERK5
  %Inh: 0%
ERK8
  %Inh: 2%
ERN1
  %Inh: 32%
FAK
  %Inh: 2%
FER
  %Inh: 9%
FES
  %Inh: 7%
FGFR1
  %Inh: 16%
FGFR2
  %Inh: 0%
FGFR3
  %Inh: 7%
FGFR4
  %Inh: 8%
FGR
  %Inh: 11%
FLT1
  %Inh: 26%
FLT3-autoinhibited
  %Inh: 14%
FLT3
  %Inh: 41%
FLT4
  %Inh: 15%
FRK
  %Inh: 1%

## Cc1ccc2c(-c3ccnc(Nc4ccc(C(F)(F)F)cc4)n3)cnn2n1 [GW819776]
ERK1
  %Inh: 19%
ERK2
  %Inh: 3%
ERK3
  %Inh: 22%
ERK4
  %Inh: 0%
ERK5
  %Inh: 0%
ERK8
  %Inh: 99.4%
ERN1
  %Inh: 17%
FAK
  %Inh: 13%
FER
  %Inh: 18%
FES
  %Inh: 10%
FGFR1
  %Inh: 5%
FGFR2
  %Inh: 0%
FGFR3
  %Inh: 0%
FGFR4
  %Inh: 6%
FGR
  %Inh: 4%
FLT1
  %Inh: 0%
FLT3-autoinhibited
  %Inh: 0%
FLT3
  %Inh: 59%
FLT4
  %Inh: 0%
FRK
  %Inh: 20%

## FC(F)(F)c1cc(Br)cc(Nc2nccc(-c3cnn4ncccc34)n2)c1 [GW810578]
ERK1
  %Inh: 0%
ERK2
  %Inh: 25%
ERK3
  %Inh: 16%
ERK4
  %Inh: 0%
ERK5
  %Inh: 0%
ERK8
  %Inh: 99.5%
ERN1
  %Inh: 59%
FAK
  %Inh: 18%
FER
  %Inh: 0%
FES
  %Inh: 0%
FGFR1
  %Inh: 4%
FGFR2
  %Inh: 0%
FGFR3
  %Inh: 0%
FGFR4
  %Inh: 77%
FGR
  %Inh: 16%
FLT1
  %Inh: 30%
FLT3-autoinhibited
  %Inh: 70%
FLT3
  %Inh: 95.7%
FLT4
  %Inh: 6%
FRK
  %Inh: 0%

## Cl.c1ccc(Oc2ccc(Nc3ccnc4cc(-c5ccc(CN6CCNCC6)o5)ccc34)cc2)nc1 [GW567142]
ERK1
  %Inh: 0%
ERK2
  %Inh: 0%
ERK3
  %Inh: 0%
ERK4
  %Inh: 30%
ERK5
  %Inh: 0%
ERK8
  %Inh: 0%
ERN1
  %Inh: 0%
FAK
  %Inh: 9%
FER
  %Inh: 4%
FES
  %Inh: 0%
FGFR1
  %Inh: 0%
FGFR2
  %Inh: 0%
FGFR3
  %Inh: 0%
FGFR4
  %Inh: 0%
FGR
  %Inh: 74%
FLT1
  %Inh: 8%
FLT3-autoinhibited
  %Inh: 41%
FLT3
  %Inh: 90.4%
FLT4
  %Inh: 6%
FRK
  %Inh: 7%

## CS(=O)(=O)c1cccc(CNc2nc(Nc3ccc4c(c3)[C@@H]3C[C@@H]4CNC3=O)ncc2C(F)(F)F)c1
ERK1
  %Inh: 24%
ERK2
  %Inh: 44%
ERK3
  %Inh: 0%
ERK4
  %Inh: 0%
ERK5
  %Inh: 7%
ERK8
  %Inh: 99.6%
ERN1
  %Inh: 17%
FAK
  %Inh: 100%
FER
  %Inh: 93.4%
FES
  %Inh: 85%
FGFR1
  %Inh: 86%
FGFR2
  %Inh: 85%
FGFR3
  %Inh: 73%
FGFR4
  %Inh: 92.1%
FGR
  %Inh: 31%
FLT1
  %Inh: 94.4%
FLT3-autoinhibited
  %Inh: 75%
FLT3
  %Inh: 99.6%
FLT4
  %Inh: 99.4%
FRK
  %Inh: 0%

## C[C@@H]1CNc2c(sc3ccc4nc(-c5ccncc5)ccc4c23)C(=O)N1
ERK1
  %Inh: 0%
ERK2
  %Inh: 6%
ERK3
  %Inh: 0%
ERK4
  %Inh: 16%
ERK5
  %Inh: 15%
ERK8
  %Inh: 24%
ERN1
  %Inh: 0%
FAK
  %Inh: 0%
FER
  %Inh: 20%
FES
  %Inh: 9%
FGFR1
  %Inh: 9%
FGFR2
  %Inh: 0%
FGFR3
  %Inh: 0%
FGFR4
  %Inh: 26%
FGR
  %Inh: 40%
FLT1
  %Inh: 3%
FLT3-autoinhibited
  %Inh: 0%
FLT3
  %Inh: 0%
FLT4
  %Inh: 4%
FRK
  %Inh: 10%

## Cn1ccc2ncnc(Oc3ccc(NC(=O)Nc4cnn(C(C)(C)C)c4)c(Cl)c3)c21
ERK1
  %Inh: 19%
ERK2
  %Inh: 4%
ERK3
  %Inh: 0%
ERK4
  %Inh: 1%
ERK5
  %Inh: 7%
ERK8
  %Inh: 25%
ERN1
  %Inh: 26%
FAK
  %Inh: 0%
FER
  %Inh: 0%
FES
  %Inh: 13%
FGFR2
  %Inh: 14%
FGFR3
  %Inh: 1%
FGFR4
  %Inh: 0%
FGR
  %Inh: 10%
FLT1
  %Inh: 97.4%
FLT3-autoinhibited
  %Inh: 8%
FLT3
  %Inh: 99.2%
FLT4
  %Inh: 98.3%
FRK
  %Inh: 70%

## O=C(NCC1CC1)c1ccc(-c2cc(C(=O)NC3CC3)ccc2F)cc1 [GW810445]
ERK1
  %Inh: 0%
ERK2
  %Inh: 0%
ERK3
  %Inh: 0%
ERK4
  %Inh: 0%
ERK5
  %Inh: 1%
ERK8
  %Inh: 0%
ERN1
  %Inh: 0%
FAK
  %Inh: 3%
FER
  %Inh: 0%
FES
  %Inh: 0%
FGFR1
  %Inh: 0%
FGFR2
  %Inh: 0%
FGFR3
  %Inh: 0%
FGFR4
  %Inh: 0%
FGR
  %Inh: 0%
FLT1
  %Inh: 0%
FLT3-autoinhibited
  %Inh: 0%
FLT3
  %Inh: 12%
FLT4
  %Inh: 0%
FRK
  %Inh: 2%

## COC(=O)c1cccc(NC(=O)NC2CCN(c3ccnc(Nc4cc(OC)c(OC)c(OC)c4)n3)C2)c1 (centres unmarked) [GSK1379767]
ERK1
  %Inh: 0%
ERK2
  %Inh: 0%
ERK3
  %Inh: 19%
ERK4
  %Inh: 0%
ERK5
  %Inh: 0%
ERK8
  %Inh: 0%
ERN1
  %Inh: 4%
FAK
  %Inh: 0%
FER
  %Inh: 17%
FES
  %Inh: 15%
FGFR1
  %Inh: 0%
FGFR2
  %Inh: 0%
FGFR3
  %Inh: 32%
FGFR4
  %Inh: 0%
FGR
  %Inh: 25%
FLT1
  %Inh: 13%
FLT3-autoinhibited
  %Inh: 4%
FLT3
  %Inh: 33%
FLT4
  %Inh: 14%
FRK
  %Inh: 17%
